{
  "source": "PubChem BioAssay AID1347426",
  "about": "(Functional Genomics Laboratory (NCATS/FGL), 2020)",
  "note": "In all, about 31,000 sequences went through this assay and about 1,400 (4.5%) were called active.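 Rule for the calls: active = median seed-adjusted z-score above 1 or below -1; inactive = the rest.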 The entries come from a sample that favours actives as a whole.",
  "data": [
    {"assay": "Novel Modifiers of Survival Motor Neuron (SMN) Protein: Gene Identification via Genome-wide siRNA Screen;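 note: luminescence tracks full-length SMN protein made from the SMN2 reporter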", "details": "HEK293T SMN2-luciferase reporter, siRNA knockdown, 72 h; actives lie on both sides", "method_in_brief": "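Genome-wide siRNA screen (10418 genes, 3 siRNAs each, 1 pmol per well) by reverse transfection in HEK293T cells stably carrying an SMN2-luciferase reporter; luminescence after 72 hours, normalized to negative-control siRNA, log10-transformed, MAD-scored.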", "values": [
      {"sequence": "GCCUCUCAGAGAACUACGATT against LRRC33", "median seed-adjusted z-score": "-0.194 (inactive)"},
      {"sequence": "GUUCAGCACUCAUUAGACATT against ZNF17", "median seed-adjusted z-score": "0.579 (inactive)"},
      {"sequence": "GCCUGGAACUCGUUAGCAATT against TRMT11", "median seed-adjusted z-score": "-0.707 (inactive)"},
      {"sequence": "GAAUAAGAGCACAAGUAAATT against SERPINB13", "median seed-adjusted z-score": "0.0593 (inactive)"},
      {"sequence": "GCAGUUGGAGAGAUAAUAATT against VRK1", "median seed-adjusted z-score": "-0.148 (inactive)"},
      {"sequence": "GACUUGUGAUACAAGCGUATT against RAD23B", "median seed-adjusted z-score": "0.639 (inactive)"},
      {"sequence": "GCAAAGGCCUUGUACGUCATT against USP10", "median seed-adjusted z-score": "0.182 (inactive)"},
      {"sequence": "GAAAAAGGGUCACCAGAAATT against TSG101", "median seed-adjusted z-score": "1.48 (active)"},
      {"sequence": "AGGCCUUUCUGGGACCUUATT against ZP4", "median seed-adjusted z-score": "0.0498 (inactive)"},
      {"sequence": "AGUACGGACAGAUCUCUGATT against CIRBP", "median seed-adjusted z-score": "-0.701 (inactive)"},
      {"sequence": "CACAAUGAGUUAACUGAUATT against LILRB4", "median seed-adjusted z-score": "-0.104 (inactive)"},
      {"sequence": "GGUCAUGCAGGGUUGGAAATT against ALDH1B1", "median seed-adjusted z-score": "0.105 (inactive)"},
      {"sequence": "GAACAAUCAUUGCAUCGGATT against CPB2", "median seed-adjusted z-score": "-0.62 (inactive)"},
      {"sequence": "CAGGUUCUCUAAUUGAACATT against NFX1", "median seed-adjusted z-score": "-0.256 (inactive)"},
      {"sequence": "UCAUCUUAAAGGACCGAUATT against SEC11B", "median seed-adjusted z-score": "1.04 (active)"},
      {"sequence": "CAGUGAGAGUUUCAUCUUUTT against PKD1L2", "median seed-adjusted z-score": "-1.17 (active)"},
      {"sequence": "GCAUGGUCAUAGGCCUGAUTT against CYB561", "median seed-adjusted z-score": "0 (inactive)"},
      {"sequence": "CGAGAAAGAAUUCCACUUUTT against HOXC5", "median seed-adjusted z-score": "0.507 (inactive)"},
      {"sequence": "CCAAAGAUGUUUCAUCUGATT against PCDHGA7", "median seed-adjusted z-score": "0.705 (inactive)"},
      {"sequence": "AGGUGAAUAUUGACCACUUTT against RGS5", "median seed-adjusted z-score": "0 (inactive)"},
      {"sequence": "GUAACACCGUUGAAGCUAATT against E2F8", "median seed-adjusted z-score": "0.209 (inactive)"},
      {"sequence": "GGUGGAACUUUUAAUCAAATT against GABPB2", "median seed-adjusted z-score": "0.441 (inactive)"},
      {"sequence": "CAACCCAGCCCAUCCCAAATT against PDK2", "median seed-adjusted z-score": "-0.481 (inactive)"},
      {"sequence": "CCUACUACCUCAAACACCATT against SYVN1", "median seed-adjusted z-score": "-1.41 (active)"},
      {"sequence": "GUGGUGGGCUUAUCCUCUATT against NRXN3", "median seed-adjusted z-score": "0.897 (inactive)"},
      {"sequence": "GGCAAGAUCUGUACCGUGATT against HPN", "median seed-adjusted z-score": "-0.0237 (inactive)"},
      {"sequence": "GCCUAGAAUUUGUAUCCCATT against ATXN2", "median seed-adjusted z-score": "0 (inactive)"},
      {"sequence": "GGACUUACUAAAAGCUAAATT against CRKRS", "median seed-adjusted z-score": "-1.16 (active)"},
      {"sequence": "GACCAAGCGCAAAACCAAATT against HOMEZ", "median seed-adjusted z-score": "-0.0614 (inactive)"},
      {"sequence": "GGGCAAAGCGAAACGCAAATT against ZNF536", "median seed-adjusted z-score": "-0.295 (inactive)"},
      {"sequence": "GGUUUGCCCUUAUCUUGUATT against RDH10", "median seed-adjusted z-score": "-0.28 (inactive)"},
      {"sequence": "CAGGAUAUCGAAUCCCUAATT against PPFIA2", "median seed-adjusted z-score": "0.176 (inactive)"},
      {"sequence": "GUAUCAUGGAUGGAAAAGATT against ASRGL1", "median seed-adjusted z-score": "0 (inactive)"},
      {"sequence": "CUACCUCUAUAUCACCAAATT against KDELR1", "median seed-adjusted z-score": "-0.0168 (inactive)"},
      {"sequence": "CAUUUGCGGUUCGGACAAATT against CACNB2", "median seed-adjusted z-score": "0 (inactive)"},
      {"sequence": "GGAAGGAUCAAACUACAAATT against AATF", "median seed-adjusted z-score": "0.182 (inactive)"},
      {"sequence": "CGUAAAACCCAUCAAGUUUTT against B3GALNT1", "median seed-adjusted z-score": "0.128 (inactive)"},
      {"sequence": "CUACUCAACAGACAUAAUATT against TRIP13", "median seed-adjusted z-score": "1 (active)"},
      {"sequence": "GCCUGGUUAUAUAACCGGATT against EP300", "median seed-adjusted z-score": "-0.2 (inactive)"},
      {"sequence": "GGUUGGAUGCUAUAUACCATT against ROS1", "median seed-adjusted z-score": "-0.0561 (inactive)"},
      {"sequence": "GGAUGUAAGUUGUCCAAUATT against SUZ12", "median seed-adjusted z-score": "-1.65 (active)"},
      {"sequence": "GGGUCAUGCAGCAUCAAUATT against ITGAM", "median seed-adjusted z-score": "-1.56 (active)"},
      {"sequence": "CAAUUUUGCAGGCAACUUUTT against SCYE1", "median seed-adjusted z-score": "0.437 (inactive)"},
      {"sequence": "CCACGCACAUACUAUCAAATT against HIVEP1", "median seed-adjusted z-score": "0.532 (inactive)"},
      {"sequence": "GGAUCACUCUAACAUCGGATT against PDE1C", "median seed-adjusted z-score": "0.157 (inactive)"},
      {"sequence": "GAAAUCUUCUUGAGUGUAATT against GPR141", "median seed-adjusted z-score": "-0.777 (inactive)"},
      {"sequence": "GAUGCAUGUUUGUAAAAAUTT against KCNJ6", "median seed-adjusted z-score": "-1.6 (active)"},
      {"sequence": "CGCGGAAACUUGUCCCUAUTT against SP2", "median seed-adjusted z-score": "-0.617 (inactive)"},
      {"sequence": "GCAUCCGUGGAAAUGGUUATT against ASNS", "median seed-adjusted z-score": "-1.1 (active)"},
      {"sequence": "CAAUGAUCCCGGGCAUUUATT against RPP21", "median seed-adjusted z-score": "-1.09 (active)"},
      {"sequence": "CCUCCUCGAUGCCUACAAATT against DIO2", "median seed-adjusted z-score": "-0.549 (inactive)"},
      {"sequence": "CGAUCGCAAGUACCACGAATT against ATP8B1", "median seed-adjusted z-score": "0.357 (inactive)"},
      {"sequence": "GUGUAAGGAUCAAAAAGAATT against ZNF682", "median seed-adjusted z-score": "-0.155 (inactive)"},
      {"sequence": "GAGCGAAGGUCAUAAUACATT against MORC4", "median seed-adjusted z-score": "0.13 (inactive)"}
    ]}
  ]
}
